± gives the standard deviation of the averaged measurements.
Compound: CC(C)c1cccc(C(C)C)c1N1C(=O)c2ccc(O)cc2C1=O
Experiment: reporter fold induction vs vehicle; higher = higher reporter activity
Procedure, shortened: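 Multiplexed cellular biosensor reporter system with cis response-element and trans nuclear-receptor transcription factor reporter constructs (48 cis, 25 trans) and homogeneous detection, tested in ToxCast Phase II at 8 concentrations (0.091–200 µM). Reporter activity is given as fold induction relative to vehicle control. Replicates were averaged where present.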

Row | Target | reporter fold induction (0.091 µM) | reporter fold induction (0.274 µM) | reporter fold induction (0.823 µM) | reporter fold induction (2.469 µM) | reporter fold induction (7.407 µM) | reporter fold induction (22.22 µM) | reporter fold induction (66.67 µM) | reporter fold induction (200 µM)
1 | RXRb_TRANS | 1.04 | 1.11 | 1.24 | 1.01 | 1.17 | 1.19 | 1.07 | 0.915
2 | TA_CIS | 1.06 | 1 | 1.04 | 0.923 | 0.983 | 1.08 | 1.39 | 1.22
3 | RORE_CIS | 1.04 | 1.06 | 1.06 | 0.974 | 1.08 | 1.15 | 1.84 | 1.72
4 | Ahr_CIS | 0.965 | 0.977 | 0.949 | 1.01 | 1.06 | 1 | 2.27 | 1.09
5 | CMV_CIS | 0.996 | 0.94 | 1 | 0.92 | 1.02 | 1.41 | 1.73 | 1.11
6 | M_19_TRANS | 1.08 | 0.97 | 1.01 | 0.967 | 0.981 | 0.997 | 1.01 | 1.02
7 | ERa_TRANS | 1.72 | 2.62 | 4.32 | 5.19 | 4.48 | 4.97 | 2.96 | 1.06
8 | PPRE_CIS | 1.02 | 0.905 | 1.09 | 0.944 | 1.08 | 1.21 | 2.59 | 1.68
9 | E_Box_CIS | 1.04 | 0.955 | 1.02 | 0.967 | 1.11 | 0.945 | 1.06 | 0.895
10 | M_06_TRANS | 0.964 | 1.01 | 0.995 | 1.01 | 1.01 | 1 | 0.996 | 0.992
11 | XTT_Cytotoxicity | 97.6 ± 5.6 | 107 ± 18 | 111 ± 0.85 | 108 ± 3.1 | 123 ± 3.8 | 111.2 ± 0.75 | 113.8 ± 0.46 | 106.5 ± 0.33
12 | GATA_CIS | 1 | 0.993 | 0.983 | 1.05 | 0.98 | 0.902 | 1.07 | 0.842
13 | ERRg_TRANS | 1.02 | 1.11 | 1.14 | 1.02 | 0.941 | 1.07 | 0.845 | 0.391
14 | GRE_CIS | 0.966 | 0.951 | 1.06 | 1.05 | 0.999 | 0.996 | 1.01 | 0.888
15 | TCF_b_cat_CIS | 1.06 | 0.944 | 1.13 | 1.06 | 0.839 | 0.671 | 0.77 | 0.204
16 | RARb_TRANS | 0.778 | 0.835 | 0.897 | 0.861 | 1.51 | 1.95 | 1.29 | 0.429
17 | GAL4_TRANS | 1.03 | 0.907 | 0.951 | 0.908 | 0.842 | 0.905 | 0.61 | 0.53
18 | p53_CIS | 1.06 | 1.04 | 1.03 | 0.969 | 0.996 | 0.831 | 1.19 | 0.456
19 | RARg_TRANS | 1.16 | 0.981 | 1.09 | 1.21 | 1.54 | 1.83 | 1.82 | 0.812
20 | NRF2_ARE_CIS | 1.19 | 1.1 | 0.995 | 0.886 | 1.15 | 1.48 | 2.47 | 0.886

Row | Target | reporter fold induction (0.091 µM) | reporter fold induction (0.274 µM) | reporter fold induction (0.823 µM) | reporter fold induction (2.469 µM) | reporter fold induction (7.407 µM) | reporter fold induction (22.22 µM) | reporter fold induction (66.67 µM) | reporter fold induction (200 µM)
21 | E2F_CIS | 1.02 | 0.922 | 0.954 | 1.04 | 0.971 | 0.968 | 0.945 | 1.23
22 | PBREM_CIS | 1.05 | 1.04 | 0.916 | 0.965 | 1.24 | 1.15 | 1.19 | 1.16
23 | DR5_CIS | 0.96 | 1.09 | 1.11 | 0.929 | 1.98 | 2.11 | 1.71 | 2.04
24 | M_06_CIS | 0.997 | 0.997 | 1.01 | 0.995 | 1.02 | 1.02 | 0.98 | 1.09
25 | MRE_CIS | 1.05 | 0.983 | 1 | 0.924 | 1.22 | 1.2 | 1.8 | 3.72
26 | PXRE_CIS | 1.22 | 1.56 | 0.755 | 0.738 | 6.98 | 6.26 | 2.42 | 0.398
27 | VDR_TRANS | 1.07 | 1.13 | 1.1 | 1.39 | 1.07 | 1.41 | 1.2 | 1.54
28 | PPARd_TRANS | 1.05 | 0.856 | 0.9 | 1.11 | 0.953 | 1.14 | 1.27 | 1.45
29 | NF_kB_CIS | 1.08 | 0.96 | 0.971 | 0.979 | 0.968 | 1.08 | 1.39 | 1.06
30 | CRE_CIS | 1.08 | 1.03 | 1.01 | 0.951 | 1.11 | 1.17 | 2.03 | 3.21
31 | PXR_TRANS | 1.15 | 2.07 | 3.25 | 4.39 | 3.39 | 3.71 | 3.61 | 1.33
32 | Myb_CIS | 0.995 | 0.98 | 1.02 | 0.983 | 0.998 | 0.979 | 1.03 | 1.13
33 | HNF4a_TRANS | 1.1 | 1.42 | 0.883 | 1.11 | 1.1 | 1.07 | 0.715 | 0.473
34 | VDRE_CIS | 1.07 | 1.09 | 0.969 | 0.979 | 1.62 | 1.76 | 2.18 | 3.25
35 | RORg_TRANS | 1.15 | 1.17 | 1.17 | 1.35 | 1.43 | 0.891 | 0.575 | 0.332
36 | TGFb_CIS | 1.08 | 0.916 | 0.91 | 0.906 | 0.939 | 1.03 | 1.23 | 0.915
37 | AP_2_CIS | 1.04 | 1 | 1 | 1.05 | 1.01 | 0.908 | 0.965 | 0.898
38 | RORb_TRANS | 0.758 | 0.955 | 0.81 | 1.32 | 0.966 | 0.625 | 0.434 | 0.342
39 | NRF1_CIS | 1.01 | 0.997 | 1.04 | 1.01 | 0.978 | 0.868 | 1.02 | 1.44
40 | DR4_LXR_CIS | 1.02 | 0.906 | 1 | 1.02 | 0.88 | 0.462 | 0.424 | 0.478

— the supplement of paper PMC3616981
